# Assay results published in PubChem BioAssay AID1490 (National Center for Advancing Translational Sciences (NCATS), 2009).
# Among all 310,000 compounds or so, about 11,000 (3.5%) were called active. Another 4% or so got no clear call; they are omitted. Calls come from the whole dose curve; as a rule, active = well fitted inhibition curve with a large enough effect; inconclusive = small, poorly fitted or top-dose-only effect, or another doubt; inactive = no such curve, though single readings can be large or run the other way. The full list was thinned out, with actives kept by preference.
# Molecular target: 4'-phosphopantetheinyl transferase ffp (Bacillus subtilis) (UniProt Q9F4F7)
# Experiment: qHTS Assay for Inhibitors of Bacillus subtilis Sfp phosphopantetheinyl transferase (PPTase);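 note: the enzyme is Sfp with the accession as filed and its product quenches rhodamine fluorescence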;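 for largest response in the series, negative = inhibition: 0% = enzyme reaction without inhibitor and -100% = no enzyme wells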
# Settings: Biochemical Sfp PPTase activity
# In short: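 Fluorescence-quenching assay with 15 nM Sfp, 5 uM rhodamine-CoA and 12.5 uM BHQ-2-labelled ybbR peptide in pH 7.6 Hepes/MgCl2 buffer. Enzyme was pre-incubated with compound for 15 min at room temperature. Rate was taken from the 30-min fluorescence change (525/598 nm).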
# Potency is the fitted concentration of half-maximal effect.
SMILES,"largest response in the series, negative = inhibition",Potency
COC(=O)NNC1=CC(=O)CC(C)(C)C1,-3.96% (inactive),
O=c1[nH]c(-c2ccccc2)c(-c2ccccc2)[nH]1,2.86% (inactive),
COc1ccc(C(C(=O)NCC2CCCO2)N(C(=O)Cn2nnc3ccccc32)c2ccc(NC(C)=O)cc2)cc1OC (centres undefined),15.5% (inactive),
COc1ccc(C(=O)NC(C)Cn2nc(C)cc2C)cc1OC1CCN(C(C)=O)CC1 (centres undefined),12.4% (inactive),
Cc1noc(C)c1-c1ccc2ncnc(NCc3ccc4[nH]ccc4c3)c2c1,-0.183% (inactive),
CCC(C)NC(=O)C1c2ccccc2C(=O)N1Cc1ccccc1 (centres undefined),0.907% (inactive),
Cn1cnc2c1c(=O)n(Cc1ccccc1C#N)c(=O)n2C,4.28% (inactive),
Cc1ccc2sc(N(CCN(C)C)C(=O)/C=C/c3cccs3)nc2c1C,4.98% (inactive),
Cc1cc(S(=O)(=O)NCC(C)C)ccc1OCC(=O)NC1CC1,18.8% (inactive),
NC(=O)c1c(NC(=O)CSc2nc(N)cc(=O)[nH]2)sc2c1CCCC2,-28% (inactive),
O=C(CN1CCN(c2cccc(Cl)c2)CC1)Nc1ccc(S(=O)(=O)N2CCOCC2)cc1,13% (inactive),
CCOC(=O)C1CCN(S(=O)(=O)c2c(C)noc2C)CC1,0.623% (inactive),
Cc1ccc(CN2CCN(Cc3cn(C)nc3-c3ccccc3)CC2CCO)o1 (centres undefined),8.78% (inactive),
CS(=O)(=O)c1ccccc1C(=O)Nc1ccc2sccc2c1,8.96% (inactive),
N#C/C(=C/c1ccc(-c2ccccc2[N+](=O)[O-])o1)C(=O)NCCN1CCCCC1,-17.3% (inactive),
COc1ccc(Cl)cc1NC(=O)CCN1CCOCC1,13.9% (inactive),
CCn1c(SCC(=O)NC2CC2)nnc1-c1ccncc1,12.1% (inactive),
COc1cccc(S(=O)(=O)NCc2ccc(C(=O)NCc3ccccn3)cc2)c1,12.9% (inactive),
CC1(C)C(C=C(Cl)Cl)C1C(=O)NC(O)C(=O)c1ccccc1 (centres undefined),3.88% (inactive),
Cc1nc2cnc(N3CCNCC3)nc2n(CCc2ccccc2)c1=O,-8.2% (inactive),
Cc1sc2ncn(CC(=O)NCCN(C)C)c(=O)c2c1S(=O)(=O)N1CCC(C)CC1,16.8% (inactive),
COCCCNC(=O)[C@H]1N2C(=O)c3ccccc3C2SC1(C)C (some centres undefined),,56.2 µM (active)
Cn1c(SCC(=O)Nc2ccc(Br)cc2F)nnc1-c1ccco1,1.27% (inactive),
O=C(Nc1ccccc1Cl)/C(Cl)=C(\Cl)S(=O)c1ccccc1 (centres undefined),,6.31 µM (active)

SMILES,"largest response in the series, negative = inhibition",Potency
COc1cc(C(=O)NCc2ccncc2)cc(Br)c1OCc1ccccc1,4.37% (inactive),
CCCCOC(=O)Cn1c(=N)n(CCN(CC)CC)c2ccccc21,8.57% (inactive),
O=C(CSc1nnc(-c2cccs2)n1-c1ccccc1)NCc1ccco1,14.2% (inactive),
Cn1c(CC(=O)Nc2ccccc2)nnc1SCC(=O)c1ccccc1,,35.5 µM (active)
Nc1ccccc1Sc1ccc(C(F)(F)F)cc1[N+](=O)[O-],4.01% (inactive),
Cc1ccc(-c2ccnc3[nH]n(-c4ccccc4)c(=O)c23)cc1,9.66% (inactive),
CCN1CCN(c2ccc(S(=O)(=O)N3CCCCC3)cc2NC(=O)Cc2c(Cl)cccc2Cl)CC1,-8.91% (inactive),
CCN1/C(=C/c2ccc3ccc(C)cc3[n+]2CC)Sc2ccccc21,-8.02% (inactive),
CCc1nc2ccc(C(=O)N3CCN(c4cccc(Cl)c4)CC3)cc2nc1CC,-10.1% (inactive),
CCC1OC(c2ccc([N+](=O)[O-])cc2)=Nc2ccccc21 (centres undefined),-5.21% (inactive),
COc1ccc(N2CCN(Cc3nnc(-c4ccccc4)o3)CC2)cc1,2.63% (inactive),
NC(=O)C[C@@H]1NC(=O)CNC(=O)c2cc([N+](=O)[O-])cc(I)c2NCCC(C(N)=O)NC1=O (some centres undefined),-12.4% (inactive),
CCCCn1c(=S)[nH]c2ccccc2c1=O,8.99% (inactive),
CCOC(=O)/C(C#N)=C/c1ccc(N2CCCCC2)cc1,-25.4% (inactive),
CCOC(=O)CC1=CC(=O)Nc2ccccc2N1,-6.73% (inactive),
COc1ccc(CCNC(=O)C(=O)NCC2OCCN2S(=O)(=O)c2ccc(OC)c(C)c2)cc1 (centres undefined),8.83% (inactive),
COc1cccc(CCNC(=O)c2cccc(NC(=O)C3=C(C)OCCS3)c2)c1,3.98% (inactive),
NNC(=O)CNC(c1ccccc1)c1cc(Cl)ccc1NC(=O)c1ccccc1 (centres undefined),5.82% (inactive),
Cc1nc2nc(C)c(NS(=O)(=O)c3ccc(C(C)(C)C)cc3)c(=O)n2[nH]1,14.4% (inactive),
O=c1oc(-c2ccco2)nc2sc3c(c12)CCCCC3,2.61% (inactive),
O=C(Nc1ccccc1)/C(=C\c1ccco1)NC(=O)c1ccco1,,44.7 µM (active)
CCOC(=O)N1CCC(N2Cc3cccc(C(=O)Nc4ccc(S(=O)(=O)N(CC)CC)cc4)c3C2=O)CC1,-1.4% (inactive),
Cc1cc(C)cc(NC(=O)C2CCN(c3nc(C)cc(C)n3)CC2)c1,9.84% (inactive),
COc1ccc(-c2nc(SCC(=O)N3CCOCC3)n[nH]2)cc1,18.2% (inactive),

SMILES,"largest response in the series, negative = inhibition",Potency
O=C(CN1CCN(c2ccc(F)cc2)CC1)Nc1ccccc1,-1.74% (inactive),
COC(=O)c1ccc(COc2ccc(/C=C/C(=O)c3ccc(OC)c(CSCC(=O)O)c3)cc2OC)cc1,-20.4% (inactive),
Cc1ccc(N(Cc2ccccc2O)C(=O)c2ccccc2F)cc1,8.31% (inactive),
c1ccc(-c2cc(-c3nnc4sc(-c5ccccn5)nn34)[nH]n2)cc1,0.622% (inactive),
CCc1ccc(NC(=O)CS(=O)CC(=O)N2CCN(c3ccccc3F)CC2)cc1 (centres undefined),2.49% (inactive),
c1coc(-c2nc3nc4ccccc4n3nc2-c2ccco2)c1,,39.8 µM (active)
COc1ccccc1-c1nnc(NC(=O)c2cccc(N3C(=O)CCC3=O)c2)o1,2.11% (inactive),
Cc1cccc2c1-c1sc(C(=O)NCCCN3CCc4ccccc4C3)cc1CO2,,44.7 µM (active)
Fc1ccccc1COc1ccccc1CNCc1ccncc1,-8.76% (inactive),
COc1ccc(NC(=O)C2C3CCC(O3)C2C(=O)O)cc1OC (centres undefined),-8.26% (inactive),
CCN(CC)c1ccc(C(=O)N/N=C(\C)c2cccc(OC)c2)cc1,-1.28% (inactive),
O=C(NCc1ccc(Cl)cc1)C1CCN(S(=O)(=O)c2cccs2)CC1,2.39% (inactive),
CCCCNC(=O)c1ccccc1NC(=O)C1=C(C)OCCS1,4.87% (inactive),
COC(=O)[C@@]1(Cc2ccc(F)cc2)[C@H]2c3cc(C(=O)N4CCCC4)n(Cc4ccc(OC(F)(F)F)cc4)c3C[C@H]2CN1C(=O)c1ccccc1,24.5% (inactive),
S=C(c1ccc(-c2ccccc2)o1)N1CCCCC1,,8.91 µM (active)
O=c1oc2ccccc2c(NC2CCCCC2)c1NS(=O)(=O)c1ccc(Cl)cc1,4.82% (inactive),
N#Cc1c(-c2ccccc2)cc(-c2ccccc2)nc1SCC(=O)O,,35.5 µM (active)
OC(COc1ccc2ccccc2c1)CN1CCOCC1 (centres undefined),11.8% (inactive),
COC(=O)C1=C(C)N(C)C(=O)NC1c1ccc([N+](=O)[O-])o1 (centres undefined),23.4% (inactive),
Oc1ccc(/C=N/Nc2ccc(C(F)(F)F)cn2)cc1O,,28.2 µM (active)
COc1cccc(CNC(=O)C2CCCN(c3ncnc4c3nc3n4CCCCC3)C2)c1 (centres undefined),3.29% (inactive),
CCNC(=S)Nc1ccc(OC(F)(F)F)cc1,14.8% (inactive),
CS(=O)(=O)c1ccc(Cl)c(NC(=O)Nc2ccccc2)c1,7.87% (inactive),
Cc1ccc(C(=O)NCC(=O)OCC(=O)NC2CCCCCCC2)cc1,15.7% (inactive),

SMILES,"largest response in the series, negative = inhibition",Potency
C/C(=N\Nc1ncc(Cl)cc1Cl)c1cccs1,,39.8 µM (active)
Cc1cc(C2=NNC(=Nc3ccc(S(=O)(=O)N4CCOCC4)cc3)SC2)c(C)n1CC1CCCO1 (centres undefined),,22.4 µM (active)
COc1ccc2c(c1)O[C@@H](c1ccc3c(c1)OCO3)[C@H](OC(=O)NCc1ccco1)C2=O,1.2% (inactive),
CCn1cc(C(=O)NCCCN2CCCCCC2)c(=O)c2cc(S(=O)(=O)N3CCc4ccccc4C3)ccc21,,89.1 µM (active)
COc1ccc2c(c1)CC[C@@H]1[C@@H]2CC[C@]2(C)C(=O)CC[C@@H]12,,50.1 µM (active)
CN(C)c1nc(=Nc2cccc(Cl)c2)ss1,,10 µM (active)
CNC(=S)N/N=C/c1ccc(N2CCOCC2)s1,,8.91 µM (active)
CNC(=O)C(=O)N/N=C/c1ccccn1,,79.4 µM (active)
CCCCCCC(=O)N(O)C1CC(=O)N(c2ccccc2)C1=O (centres undefined),,7.08 µM (active)
COc1cc(C2/C(=C(\O)c3ccc4c(c3)CC(C)O4)C(=O)C(=O)N2c2nnc(C)s2)cc(OC)c1OC (centres undefined),-19.8% (inactive),
Cc1cc(NS(=O)(=O)c2ccc(NC(=O)C(C)Oc3cccc(C)c3C)cc2)nc(C)n1 (centres undefined),8.85% (inactive),
COc1cc(NC(=O)NCC2CCN(Cc3ccc(C)cc3)CC2)cc(OC)c1OC,4.55% (inactive),
COc1cc(Cl)ccc1OCc1cc(C(=O)N2CC[C@@H]3CCCC[C@H]3C2)no1,-14.4% (inactive),
CCOc1ccc(S(=O)(=O)NCC2CCCO2)cc1 (centres undefined),12.6% (inactive),
O=C(Cc1cccs1)NCc1cccc(C(F)(F)F)c1,6.74% (inactive),
O=C1COc2ccc(S(=O)(=O)NCCc3ccc(Cl)cc3)cc2N1,13.2% (inactive),
O=C(NCc1ccccn1)c1ccc2nc(-c3ccco3)c(-c3ccco3)nc2c1,,14.1 µM (active)
O=C(NCc1ccccc1)C(c1cccnc1)N(C(=O)c1csnn1)c1ccc(F)cc1 (centres undefined),19.5% (inactive),
O=C(CCCN1C(=O)/C(=C\c2ccccc2)SC1=S)Nc1ccccc1O,17.9% (inactive),
Cn1c(=O)c2c(SCC(=O)NCC3CCCO3)nc(CC(C)(C)C)nc2n(C)c1=O (centres undefined),-16% (inactive),
Cc1csc(NC(=O)c2ccc(-c3ccc(Cl)cc3Cl)o2)n1,1.33% (inactive),
Oc1c(C(c2ccco2)N2CCC3(CC2)OCCO3)sc2ncnn12 (centres undefined),,28.2 µM (active)
